High-throughput results (PubChem BioAssay)
Sampled rows, rich in hits. Any-hit rate of the full collection: about 21%.
VP16 counter – counter-screen for ROR gamma inhibitors: Gal4-VP16 reporter | Drosophila S2 Gal4-VP16 UAS-luciferase, luminescence, 20 h | Potency, µM (highest dose often 53.6 µM), for the others: at the highest dose activity, negative = inhibition, most hits filed as inhibitors | 310,000 tested, 3.5% active | AID 2546;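 further: Gal4-VP16 expression switched on by copper sulfate through the metallothionein promoter; potency means the concentration at half of the fitted maximal effect; nearly all actives have a fitted effect of over 50% in size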
IL-1B inflam inh – inflammasome signaling inhibition, IL-1 beta readout. 360,000 tested, 4.7% active. AID 743279. THP-1 LPS/ATP IL-1B secretion, AlphaLISA, 16 h; hits give low values. activity change, % at 57.5 µM; in the data active means activity change below about -50%; inconclusive means mostly about -30% to -49%
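THP-1 cells pretreated 1 hr with compounds (up to 57.5 uM final), then stimulated with LPS (250 ng/mL final) plus ATP (1.25 mM final); secreted IL-1B measured by AlphaLISA after 16 hr, decreased signal indicating inhibition.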
TDP1 cell CPT – growth inhibition of DT40 Tdp1-/-;hTDP1 cells with camptothecin (screen for TDP1 inhibitors) | chicken DT40 Tdp1-/-;hTDP1 cells + 20 nM CPT, ATP luminescence, 48 h | Potency, µM (titrated, usually from 46.2 µM), for inactives: top-dose activity change, negative = growth inhibition, most hits filed as inhibitors | 420,000 tested, 12% active | AID 686979; further: potency means the concentration at half of the fitted maximal effect; nearly all actives have a fitted effect of over 55% in size
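Chicken DT40 Tdp1-/- cells stably complemented with human TDP1 were seeded at 400 cells/well in medium containing 20 nM camptothecin, exposed to pin-transferred compounds, and grown at 37 °C for at least 48 hr. Viability was read as ATP luminescence.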
ELG1 repair inh – blocks ELG1-dependent DNA repair in HEK293T cells; HEK293T ELG1-luciferase reporter, luminescence, 16 h; DNA damage induced by 5-fluorouridine; Potency, µM (doses to about 46.1 µM), inactives show top-dose activity change, negative = inhibition, actives largely listed as inhibitors; 330,000 tested, 2.3% active; AID 504467; further: potency means the concentration at half of the fitted maximal effect; nearly all actives have a fitted effect of over 55% in size
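In this reporter screen, reduction of luminescence relative to DMSO vehicle indicated activity. Compounds and 5-fluorouridine were added together to 2,000 cells per well, incubated for 16 hr at 37 °C, then developed with ONE-Glo.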
RORg inh – inhibitors of mouse ROR gamma transcriptional activity; Drosophila S2 Gal4-RORgamma UAS-luciferase reporter, 20 h; Potency, µM (highest dose often 53.6 µM), without a hit: top-dose activity change, negative = inhibition, usual class: inhibitors; 310,000 tested, 5.4% active; further: potency means the concentration at half of the fitted maximal effect; nearly all actives have a fitted effect of over 60% in size
Target sequence (P51450 whole entry, looked up, the tested form may be a part): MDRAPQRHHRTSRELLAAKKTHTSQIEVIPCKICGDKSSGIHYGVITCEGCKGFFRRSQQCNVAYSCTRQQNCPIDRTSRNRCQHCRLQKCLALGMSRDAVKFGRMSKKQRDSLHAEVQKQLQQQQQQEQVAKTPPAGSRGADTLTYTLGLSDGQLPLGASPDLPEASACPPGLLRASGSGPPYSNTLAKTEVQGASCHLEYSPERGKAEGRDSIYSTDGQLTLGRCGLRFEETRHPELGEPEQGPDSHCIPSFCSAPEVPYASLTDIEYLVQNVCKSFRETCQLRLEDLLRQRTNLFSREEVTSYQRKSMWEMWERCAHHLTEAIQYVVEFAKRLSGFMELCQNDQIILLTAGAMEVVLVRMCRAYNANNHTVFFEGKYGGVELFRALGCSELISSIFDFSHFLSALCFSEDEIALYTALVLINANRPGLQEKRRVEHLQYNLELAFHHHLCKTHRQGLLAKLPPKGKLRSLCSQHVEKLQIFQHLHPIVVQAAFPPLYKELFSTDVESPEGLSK
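In this cell-based reporter format, copper sulfate (700 uM final) drives Gal4–ROR gamma fusion expression from a metallothionein promoter in Drosophila Schneider cells; compounds preincubated 1 hr, reporter read after 20 hr at ambient temperature.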
DT40 TDP1 no CPT – qHTS for Inhibitors of human tyrosyl-DNA phosphodiesterase 1 (TDP1): qHTS in cells in absence of CPT | DT40 Tdp1-/- hTDP1 cells, no CPT, ATP luminescence, 48 h | Potency, µM (top dose mostly 46.2 µM), inactives show at the highest dose activity change, negative = growth inhibition, most hits filed as inhibitors | 420,000 tested, 15% active; further: potency means the concentration at half of the fitted maximal effect; nearly all actives have a fitted effect of over 55% in size
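Readout: luminescence from CellTiter-Glo after 30 min in the dark at RT. Cells: DT40 Tdp1-/- with stable hTDP1, 400/well. Exposure: compounds alone, ≥48 hr, 37 °C.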
* = called active by the depositor; ? = inconclusive; nt = no result shown; [ ] = another dose, or the depositor's remark. Unless noted, the call rests on the fitted dose curve; in most records, active means well fitted curve in the direction sought with a large enough effect; inconclusive means small, poorly fitted or top-dose-only effect, or another doubt; inactive means no such curve, though single readings can be large; an effect the other way counts as inactive or inconclusive. On the % scale 0 is the no-effect control and ±100 the full control effect.

SMILES | VP16 counter | IL-1B inflam inh | TDP1 cell CPT | ELG1 repair inh | RORg inh | DT40 TDP1 no CPT
CCNC(=O)C[C@@H]1CC[C@H]2[C@@H](COC[C@H](O)CN2C(=O)C2CC2)O1 | nt | 30 | 9% | nt | nt | 4%
O=C(CS(=O)(=O)c1ccc(Cl)cc1)Nc1nccs1 | nt | 0 | -4% | nt | nt | ?
CC(=O)N(c1ccc2oc(=O)sc2c1)S(=O)(=O)c1cccs1 | -1% | 2 | -27% | 5% | -10% | ?
CC/C(=C/c1ccccc1)c1cc(Oc2ccccc2)cc2oc3ccccc3c12 | nt | nt | -10% | nt | nt | -17%
CC(=O)Nc1ccc(C(=O)Nc2nc(-c3cccnc3)cs2)cc1 | 0% | -19 | -28% | 1% | -33% | ?
Cc1ccc(NC(=O)C2CCCN(c3ncnc4c3nc3n4CCCCC3)C2)nc1 (stereo not drawn) | -10% | 25 | 13µM* | 3.3µM* | 15% | 8.2µM*
COc1ccc(C(C)(O)c2nc(-c3cccs3)cs2)cc1 (stereo not drawn) | nt | 0 | ? | nt | nt | ?
Cc1cnc(CNC(=O)c2csc([C@@H]3O[C@H](CO)[C@H](O)[C@H](O)[C@H]3O)n2)cn1 | nt | 0 | -3% | nt | nt | 6%
CC1Nc2ncnc(N3CCc4ccccc4C3)c2N(Cc2ccccc2)C1=O (stereo not drawn) | nt | -23 | 21µM* | nt | nt | ?
CC(C)c1ccccc1NS(=O)(=O)c1cccs1 | 9% | 48 | -2% | -4% | -41% | 3%
CC(=O)Nc1ccc(/C=N/Nc2nc3ccccc3s2)cc1 | 3% | 52 | -27% | ? | -9% | -25%
COc1ccc(CNC(=O)C[C@H]2C[C@H](C(=O)N3CCCCC3)[C@@]3(C)c4[nH]c5cc(-c6ccco6)ccc5c4CCN3C2=O)cc1OC | nt | 0 | ? | 21µM* | nt | 18µM*
COc1ccccc1NC(=O)Cn1nc(C)n2cccc2c1=O | 4% | 0 | -5% | ? | -8% | -10%
CCNC(=S)Nc1sc2c(c1C#N)CCC(C)C2 (stereo not drawn) | ? | -21 | 10% | 20% | 11µM* | ?
COc1ccc(S[C@@H](CCN2CC[C@H](NC(=O)OCc3ccccc3)CCC2=O)c2ccccc2)cc1 | nt | -53* | 18µM* | 18µM* | nt | 23µM*
Cc1ccc2nc(-c3ccc(SCC(=O)N4CCc5ccccc54)nc3)[nH]c2c1 | ? | 21 | ? | ? | -36% | 13µM*
COc1ccc(-n2c(=O)c(-c3cccc(F)c3)nc3cncnc32)cc1 | 5% | nt | -1% | nt | 9% | 2%
CCc1nc2c(OCc3ccc(OC)cc3)cccn2c1N(C)C(=O)c1ccncc1 | nt | 24 | -5% | nt | nt | -22%
Cc1cccn2c(Nc3ccccc3)c(-c3ccc(N4CCOCC4)cc3)nc12 | nt | nt | ? | nt | nt | 5.8µM*
COc1ccc(NC(=O)CN(C)C(=O)c2ccccc2Sc2ncnc3sc(C)c(C)c23)cc1 | nt | 9 | ? | 16µM* | nt | 23µM*
COc1ccc(S(=O)(=O)N2CCC(C(=O)NC3CCCCC3)CC2)cc1C | -6% | -4 | 1% | 3% | ? | -20%
COc1ccc(OC)c(N=c2oc3cc(O)ccc3cc2C(N)=O)c1 | -5% | -23 | 15µM* | ? | 24% | ?
CCOc1ccc(S(=O)(=O)N2CCCCC2)cc1NC(=O)Cc1cccs1 | nt | 8 | ? | ? | nt | 18µM*
FC(F)(F)c1ccccc1-c1cncnc1NCCN1CCOCC1 | -2% | nt | 1µM* | nt | -23% | 1.5µM*
Cc1cc(-n2c(C)cc(C(=O)COc3ccc(F)c(F)c3)c2C)no1 | nt | -24 | 23µM* | 13% | nt | 21µM*
SMILES | VP16 counter | IL-1B inflam inh | TDP1 cell CPT | ELG1 repair inh | RORg inh | DT40 TDP1 no CPT
O=C(COc1coc(CN2CCc3ccccc32)cc1=O)Nc1cccc(F)c1 | nt | 7 | -19% | 4% | nt | -11%
COc1c(C)cccc1C(=O)Nc1ccc(Cl)c(-c2nc3cc(C)ccc3o2)c1 | nt | nt | 15µM* | nt | nt | 9.2µM*
COc1ccc(-c2cc(=S)ss2)cc1 | 7% | nt | 19µM* | nt | ? | ?
Cc1ccc(-n2c(C)c([N+](=O)[O-])c3ccc(O)cc32)cc1 | -4% | nt | nt | ? | 2% | nt
Clc1ccc2c(c1)C(c1cccs1)=NNC(c1cccnc1)=N2 | 0% | -28 | -20% | -14% | ? | ?
CCn1c(-c2cc(-c3cccc(OC)c3)nc3ccccc23)n[nH]c1=S | ? | -6 | ? | -5% | 5µM* | ?
CCc1cc2ccc(C)cc2nc1SCC(=O)Nc1c[nH]c(=O)[nH]c1=O | 7% | -27 | -14% | -7% | 11% | ?
O=C(C1Cc2ccccc2CN1S(=O)(=O)c1ccccc1[N+](=O)[O-])N1CCOCC1 (stereo not drawn) | nt | 4 | 21µM* | 0% | nt | ?
O=C(COC(=O)c1ccccn1)c1cccc(Br)c1 | -4% | 4 | -7% | 1% | -11% | -10%
CNc1cc(-c2ccccc2C(F)(F)F)ncn1 | -2% | nt | -2% | nt | 7% | 1%
CCC(C)[C@H](NC(=O)N1CCn2c1nc1ccccc12)C(=O)NCCc1ccc(OC)c(OC)c1 (stereo partly drawn) | -19% | -9 | 15µM* | -5% | 12% | 16µM*
COc1cc(NC(=O)c2cc3nc(-c4ccccc4)cc(-c4ccccc4)n3n2)cc(OC)c1OC | 0% | ? | ? | 10µM* | 13% | ?
CC1CCCCc2nc3c(c(=O)n21)CCCC3 (stereo not drawn) | nt | 40 | -5% | nt | nt | -2%
Cc1cccc(Cc2c(C)nc3c(C(=O)N4CCN(Cc5ccc6c(c5)OCO6)CC4)cnn3c2C)c1 | ? | -27 | ? | -1% | ? | ?
Cc1ccc(-n2c(=O)c3sc4ccccc4c3n(C)c2=O)cc1F | nt | nt | -19% | nt | nt | 0%
COCc1ccc(C(=O)N2CCCC(N3CCN(c4ccccc4C)CC3)C2)s1 (stereo not drawn) | 16% | -15 | 15µM* | -7% | 6% | ?
Fc1ccc(-c2nnc(NC3=NCCCCC3)o2)cc1 | ? | 11 | ? | ? | 2.8µM* | 13µM*
O=c1cc(N2CCCCC2)c(-c2ccccc2)nn1Cc1ccccc1 | -19% | -99* | ? | -16% | 9% | ?
C=C(C)C(=O)Nc1cccc(C2=NOC3(C2)C[C@@H](C(N)=O)N(C(=O)CCCCC)C3)c1 (stereo partly drawn) | -2% | -7 | -1% | -16% | 12% | -7%
O=C(N/N=C\c1coc2ccccc2c1=O)c1ccco1 | 5% | nt | 2% | -3% | 7% | -28%
COc1ccc(S(=O)(=O)N2CCCCCC2)cc1C(=O)N1CCCCC1 | ? | 0 | -27% | -6% | 1.4µM* | -18%
CCc1nc2c(OCc3ccccc3C(=O)OC)cccn2c1N(C)C(=O)c1cccc(OC)c1 | nt | -3 | 13µM* | nt | nt | 23µM*
Cc1ccc(N(C(=O)CCCC(=O)Nc2ccccn2)C(C(=O)NC2CCCC2)c2ccc(O)cc2)cc1C (stereo not drawn) | -6% | -75* | ? | 11% | 22% | ?
O=C(CSc1ccccc1C(=O)O)c1ccc([N+](=O)[O-])cc1 | -4% | -2 | ? | 24% | 8% | ?
